Consider five targets from the supplement of paper PMC6411743.

± gives the standard deviation of the averaged measurements. Of roughly 5,400 targets only a part is listed; those with the largest changes were picked by preference.

Compound in the assay: Nc1nc2c(ncn2[C@@H]2O[C@H](COP(=O)(O)OP(=O)(O)OP(=O)(O)O)[C@@H](O)[C@H]2O)c(=O)[nH]1 [guanosine triphosphate]
Description: NP40-soluble protein abundance relative to vehicle (solubility fold change) (ratio); higher = more soluble protein in presence of GTP. As for the experimental part: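 Solubility proteome profiling in Jurkat crude lysate. Lysate was treated with Mg-GTP (0.1-10 mM) for 10 min at room temperature and 3 min at 37 °C, then solubilised with 0.8% NP40 and benzonase, followed by ultracentrifugation. Proteins were quantified by TMT10 LC-MS/MS; the value is the NP40-soluble abundance relative to the NP40-processed vehicle, from 3 independent experiments.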

UniProt Q53GL7, sequence (Q53GL7 whole entry, one chain of several): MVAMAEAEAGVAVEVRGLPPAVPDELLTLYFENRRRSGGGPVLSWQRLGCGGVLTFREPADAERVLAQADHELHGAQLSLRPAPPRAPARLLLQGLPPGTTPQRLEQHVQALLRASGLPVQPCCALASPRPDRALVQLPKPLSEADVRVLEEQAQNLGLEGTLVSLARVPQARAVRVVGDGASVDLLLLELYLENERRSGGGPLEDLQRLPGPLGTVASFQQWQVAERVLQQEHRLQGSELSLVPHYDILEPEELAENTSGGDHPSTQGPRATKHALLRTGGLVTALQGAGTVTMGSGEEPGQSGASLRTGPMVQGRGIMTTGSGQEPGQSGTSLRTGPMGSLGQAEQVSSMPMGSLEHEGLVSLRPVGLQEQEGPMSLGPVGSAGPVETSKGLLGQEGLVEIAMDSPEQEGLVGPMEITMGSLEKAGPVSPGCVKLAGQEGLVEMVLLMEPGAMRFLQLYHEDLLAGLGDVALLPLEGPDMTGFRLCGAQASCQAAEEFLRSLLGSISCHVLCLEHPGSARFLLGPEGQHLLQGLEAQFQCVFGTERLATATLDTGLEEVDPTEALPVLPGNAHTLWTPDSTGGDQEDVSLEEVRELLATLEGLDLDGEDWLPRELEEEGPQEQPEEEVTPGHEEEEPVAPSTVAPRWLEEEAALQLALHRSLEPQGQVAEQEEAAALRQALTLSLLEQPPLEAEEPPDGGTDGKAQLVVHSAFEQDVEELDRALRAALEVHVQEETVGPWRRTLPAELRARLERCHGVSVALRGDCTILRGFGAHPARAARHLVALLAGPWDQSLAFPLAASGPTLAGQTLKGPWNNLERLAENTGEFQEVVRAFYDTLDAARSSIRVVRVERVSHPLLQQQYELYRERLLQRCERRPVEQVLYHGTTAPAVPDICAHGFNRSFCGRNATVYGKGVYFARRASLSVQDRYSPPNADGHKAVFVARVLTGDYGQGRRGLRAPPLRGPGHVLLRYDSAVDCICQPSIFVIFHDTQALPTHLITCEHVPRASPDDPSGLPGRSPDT
UniProt Q16629, sequence (Q16629 whole entry, one chain of several): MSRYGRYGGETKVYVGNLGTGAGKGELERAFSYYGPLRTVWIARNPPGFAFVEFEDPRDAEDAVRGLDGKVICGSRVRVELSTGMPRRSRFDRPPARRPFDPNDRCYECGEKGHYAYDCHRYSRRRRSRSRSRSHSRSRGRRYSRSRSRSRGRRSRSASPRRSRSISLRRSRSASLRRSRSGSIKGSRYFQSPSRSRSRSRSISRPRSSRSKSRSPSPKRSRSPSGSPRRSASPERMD
UniProt Q9NZ52, sequence (Q9NZ52 whole entry, one chain of several): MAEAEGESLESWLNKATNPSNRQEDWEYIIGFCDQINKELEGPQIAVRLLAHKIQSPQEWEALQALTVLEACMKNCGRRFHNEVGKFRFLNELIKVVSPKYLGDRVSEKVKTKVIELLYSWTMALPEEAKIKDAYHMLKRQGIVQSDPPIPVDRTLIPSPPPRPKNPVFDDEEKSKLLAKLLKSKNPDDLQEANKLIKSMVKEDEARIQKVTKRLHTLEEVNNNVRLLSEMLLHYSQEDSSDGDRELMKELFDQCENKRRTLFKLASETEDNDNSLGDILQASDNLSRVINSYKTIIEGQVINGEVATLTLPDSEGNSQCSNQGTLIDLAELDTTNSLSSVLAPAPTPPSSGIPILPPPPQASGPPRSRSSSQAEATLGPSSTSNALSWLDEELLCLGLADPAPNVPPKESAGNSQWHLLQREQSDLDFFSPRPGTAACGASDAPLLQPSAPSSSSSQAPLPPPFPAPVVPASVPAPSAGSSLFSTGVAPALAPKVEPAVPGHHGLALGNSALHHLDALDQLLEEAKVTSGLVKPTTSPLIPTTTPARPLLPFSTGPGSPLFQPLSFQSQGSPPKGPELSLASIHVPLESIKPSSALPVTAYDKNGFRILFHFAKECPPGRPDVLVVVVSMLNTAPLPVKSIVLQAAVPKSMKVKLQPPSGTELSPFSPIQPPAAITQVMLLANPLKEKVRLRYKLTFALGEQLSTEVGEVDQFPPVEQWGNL
UniProt Q9NQ29, sequence (Q9NQ29 whole entry, one chain of several): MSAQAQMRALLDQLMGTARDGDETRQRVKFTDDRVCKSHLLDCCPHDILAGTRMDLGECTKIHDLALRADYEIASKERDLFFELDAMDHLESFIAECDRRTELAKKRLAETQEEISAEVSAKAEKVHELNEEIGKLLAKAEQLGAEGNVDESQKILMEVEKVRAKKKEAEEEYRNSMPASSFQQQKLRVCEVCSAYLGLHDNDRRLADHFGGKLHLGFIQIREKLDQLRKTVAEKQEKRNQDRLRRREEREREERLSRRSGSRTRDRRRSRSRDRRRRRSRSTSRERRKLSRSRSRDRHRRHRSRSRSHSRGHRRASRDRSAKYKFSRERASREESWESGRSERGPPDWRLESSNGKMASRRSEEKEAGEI

Turning to “B8ZZ10|Q9NQ29|Q9NQ29-2|Q9NQ29-3 (UniProt Q9NQ29)”, the NP40-soluble protein abundance (concentration: 0.1mM) turned out to be 1.26 ± 0.045; the NP40-soluble protein abundance (concentration: 0.5mM) turned out to be 1.75 ± 0.11; the NP40-soluble protein abundance (concentration: 1mM) stood at 1.91 ± 0.18; the NP40-soluble protein abundance (concentration: 2mM) is 1.95 ± 0.12; the NP40-soluble protein abundance (concentration: 4mM) amounted to 1.98 ± 0.12; the NP40-soluble protein abundance (concentration: 6mM) stood at 2.09 ± 0.14. Besides, the NP40-soluble protein abundance (concentration: 8mM) is 2.21 ± 0.28 and the NP40-soluble protein abundance (concentration: 10mM) was determined as 2.22 ± 0.28.

In the case of E9PK67|E9PNI7|Q53GL7 (UniProt Q53GL7), the NP40-soluble protein abundance reads like this: (concentration: 0.1mM) 1.05 ± 0.097; (concentration: 0.5mM) 1.06 ± 0.12; (concentration: 1mM) 0.954 ± 0.041; (concentration: 2mM) 1.01 ± 0.15; (concentration: 4mM) 0.982 ± 0.12; (concentration: 6mM) 0.935 ± 0.11. In addition, the NP40-soluble protein abundance reads like this: (concentration: 8mM) 0.949 ± 0.019; (concentration: 10mM) 0.949 ± 0.08.

Regarding “A0A087WYN2|J3KSS7|Q9NZ52|Q9NZ52-4 (UniProt Q9NZ52)”, the NP40-soluble protein abundance (concentration: 0.1mM) stood at 0.909 ± 0.037; the NP40-soluble protein abundance (concentration: 0.5mM) came to 0.905 ± 0.087; the NP40-soluble protein abundance (concentration: 1mM) came to 0.957 ± 0.09; the NP40-soluble protein abundance (concentration: 2mM) was 0.915 ± 0.13; the NP40-soluble protein abundance (concentration: 4mM) amounted to 0.92 ± 0.14; the NP40-soluble protein abundance (concentration: 6mM) amounted to 0.94 ± 0.16. The NP40-soluble protein abundance (concentration: 8mM) came to 0.921 ± 0.08 and the NP40-soluble protein abundance (concentration: 10mM) turned out to be 0.896 ± 0.057.

Regarding “A0A0B4J1Z1|C9JAB2|Q16629|Q16629-2|Q16629-3|Q16629-4 (UniProt Q16629)”, the NP40-soluble protein abundance stood at 1.089 ± 0.0095 (concentration: 0.1mM); 1.36 ± 0.1 (concentration: 0.5mM); 1.57 ± 0.23 (concentration: 1mM); 1.58 ± 0.16 (concentration: 2mM); 1.44 ± 0.33 (concentration: 4mM); 1.55 ± 0.35 (concentration: 6mM). The NP40-soluble protein abundance (concentration: 8mM) came to 1.74 ± 0.47 and the NP40-soluble protein abundance (concentration: 10mM) amounted to 1.75 ± 0.52.

For the target “A8MXF6|B7ZBD5|Q9UBK7|Q9UBK7-2|Q9UBK7-3|Q9UNT1|Q9UNT1-2|Q9UNT1-3 (UniProt Q9UNT1+Q9UBK7+B7ZBD5+A8MXF6)”, the NP40-soluble protein abundance stood at 1.03 ± 0.038 (concentration: 0.1mM); 1.03 ± 0.035 (concentration: 0.5mM); 1.02 ± 0.032 (concentration: 1mM); 1.01 ± 0.084 (concentration: 2mM); 0.947 ± 0.046 (concentration: 4mM); 0.955 ± 0.071 (concentration: 6mM). For the same target, the NP40-soluble protein abundance is, setting by setting: (concentration: 8mM) 0.949 ± 0.053; (concentration: 10mM) 0.94158 ± 0.00038.
